Records with an inconclusive call do not appear. Calls of active or inactive are those of the source. The calls were made as follows: active = hit-call score of the fitted dose curve at least 0.9, where 1 is the maximum; inconclusive = response in the unintended direction; inactive = score below 0.9.
Experiments:
[1] = target: Cellular tumor antigen p53 (Homo sapiens) (UniProt P04637); test: TOX21_p53_BLA_p2_ratio: Tox21 HCT-116 p53 Agonism Beta-lactamase Assay, Ratio, Phase 2 (AID 2283592)
Outline: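 DMSO-normalized, positive-direction endpoint derived from the 460 nm/530 nm FRET ratio in HCT116 p53 beta-lactamase reporter cells exposed 16 h at 37C and loaded with CCF4-AM for 2 h.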

[2] = target: Cellular tumor antigen p53 (Homo sapiens) (UniProt P04637); test: TOX21_p53_BLA_p3_ratio: Tox21 HCT-116 p53 Agonism Beta-lactamase Assay, Ratio, Phase 3 (AID 2283596)
Outline: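 Cells were seeded at 4000/well, rested 5 h at 37C, then dosed with DMSO compound solutions (217-fold dilution) for 16 h. CCF4-AM substrate was loaded for 2 h at room temperature, and the 460/530 nm emission ratio was fitted for gain of signal versus DMSO.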

[3] = TOX21_p53_BLA_p4_viability: Viability Assessment in the Tox21 HCT-116 p53 Agonism Beta-lactamase Assay, Phase 4 (AID 2283597);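 also: hits lower the luminescence signal meaning cytotoxicity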
Outline: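 In this multiplexed secondary endpoint, HCT116 cells (4000 per well, compound at 5 h, 16 h treatment) received CellTiter-Glo after the beta-lactamase read. Luminescence after 30 min RT reflects ATP, and falling signal marks cytotoxicity.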

[4] = TOX21_p53_BLA_p5_viability: Viability Assessment in the Tox21 HCT-116 p53 Agonism Beta-lactamase Assay, Phase 5 (AID 2283600)
Outline: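 Here cell health was gauged by ATP levels in wells holding 4000 cells, each treated 16 h with DMSO-delivered compounds at 217-fold dilution; reduced luminescence marked toxicity.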

[5] = target: Cellular tumor antigen p53 (Homo sapiens) (UniProt P04637); test: TOX21_p53_BLA_p4_ratio: Tox21 HCT-116 p53 Agonism Beta-lactamase Assay, Ratio, Phase 4 (AID 2283601)
Outline: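 HCT116 cells carrying an inducible beta-lactamase reporter were plated at 4000 cells/well, rested 5 h, then exposed to compounds in DMSO (217-fold dilution) for 16 h at 37C. CCF4-AM substrate was loaded 2 h at room temperature; 460/530 nm emission ratio scored gain-of-signal versus DMSO.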

[6] = target: Cellular tumor antigen p53 (Homo sapiens) (UniProt P04637); test: TOX21_p53_BLA_p5_ratio: Tox21 HCT-116 p53 Agonism Beta-lactamase Assay, Ratio, Phase 5 (AID 2283599)
Outline: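 HCT-116 cells carrying a p53-inducible beta-lactamase reporter were seeded at 4000 cells/well and dosed after 5 h with compound in DMSO (217-fold dilution). After 16 h at 37C, CCF4-AM substrate was added for 2 h, and the 460/530 nm emission ratio was scored as gain-of-signal versus DMSO.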

Measured: AC50

Cellular tumor antigen p53 (Homo sapiens), sequence (P04637 whole entry, looked up): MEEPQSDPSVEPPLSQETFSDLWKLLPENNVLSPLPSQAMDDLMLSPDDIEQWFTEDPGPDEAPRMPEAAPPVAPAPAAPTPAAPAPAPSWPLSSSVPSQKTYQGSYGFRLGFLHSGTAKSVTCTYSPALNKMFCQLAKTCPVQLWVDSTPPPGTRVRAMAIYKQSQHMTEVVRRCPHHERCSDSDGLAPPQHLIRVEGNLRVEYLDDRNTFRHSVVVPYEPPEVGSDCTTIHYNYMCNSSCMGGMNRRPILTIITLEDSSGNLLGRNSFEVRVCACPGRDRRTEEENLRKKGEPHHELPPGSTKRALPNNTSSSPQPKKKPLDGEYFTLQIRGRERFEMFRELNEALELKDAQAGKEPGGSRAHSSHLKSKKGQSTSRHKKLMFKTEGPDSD

O=C(O)CP(=O)(O)O
inactive: [1] | [2] | [3] | [4] | [5]

OCc1c2ccccc2cc2ccccc12
inactive: [1] | [2] | [3] | [5]

CN1CCOC(c2ccccc2)c2ccccc2C1 (centres undefined)
inactive: [1] | [2] | [3] | [5]

CNC[C@@H]1CC[C@@H](N)[C@@H](O[C@H]2[C@H](O)[C@@H](O[C@H]3OC[C@](C)(O)[C@H](NC)[C@H]3O)[C@H](N)C[C@@H]2N)O1
inactive: [1] | [2] | [3] | [4]

CCOC(=O)CCC(=O)O[C@H]1[C@H](O[C@@H]2[C@@H](C)[C@H](O[C@H]3C[C@@](C)(OC)[C@@H](O)[C@H](C)O3)[C@@H](C)C(=O)O[C@H](CC)[C@@](C)(O)[C@H](O)[C@@H](C)C(=O)[C@H](C)C[C@@]2(C)O)O[C@H](C)C[C@@H]1N(C)C
inactive: [1] | [2] | [3] | [5]

C=C1[C@H](CO)[C@@H](O)C[C@@H]1n1cnc2c(=O)[nH]c(N)nc21
inactive: [1] | [2] | [3] | [4] | [5]

CCCOC(=O)c1ccccc1O
inactive: [1] | [2] | [6] | [4]

O=C(O)CCC/C=C\C[C@@H]1[C@@H](/C=C/[C@@H](O)COc2cccc(Cl)c2)[C@H](O)C[C@@H]1O
inactive: [1] | [2] | [6]

CC(C)COC(=O)OCN1C(=O)CN(CCN2CC(=O)N(COC(=O)OCC(C)C)C(=O)C2)CC1=O
inactive: [3]
active: [1] 4.1 µM | [2] 4.07 µM | [5] 3.05 µM

COC(=O)c1cccc(Cl)c1
inactive: [1] | [2] | [3] | [4] | [5]

S=C(SSSSSSC(=S)N1CCCCC1)N1CCCCC1
inactive: [1] | [2] | [3] | [4]

CC(C)c1ncc([N+](=O)[O-])n1C
inactive: [1] | [2] | [6] | [4]

CO[C@H]1[C@@H](O)[C@H](N)[C@@H](O[C@H]2O[C@H]([C@H](C)N)CC[C@H]2N)[C@H](O)[C@@H]1N(C)C(=O)CN
inactive: [1] | [2] | [3] | [4] | [5]

C1CSCCS1
inactive: [1] | [2] | [6] | [4]

CCOc1ccc(S(=O)(=O)O)c2cccnc12
inactive: [1] | [2] | [6] | [4]

CC(=O)OCC(=O)[C@@]1(O)CC[C@H]2[C@@H]3CCC4=CC(=O)CC[C@]4(C)C3=CC[C@@]21C
inactive: [1] | [2] | [6] | [4]

CC(=O)c1ccc(Cl)c(Cl)c1Cl
inactive: [1] | [2] | [6] | [4]

NC(=O)OCC(O)COc1ccc(Cl)cc1 (centres undefined)
inactive: [1] | [2] | [6]

CN1CCc2c(c3ccccc3n2Cc2ccccc2)C1
inactive: [1] | [2] | [3] | [5]

CNC(=O)NC
inactive: [1] | [2] | [3] | [5]

CC1(C)Cc2cccc(N)c2O1
inactive: [1] | [2] | [6] | [4]

OCCOc1ccc(OCCO)cc1
inactive: [1] | [2] | [3] | [4] | [5]

O=C1OC(=O)C2CC=CCC12 (centres undefined)
inactive: [1] | [2] | [6] | [4]

Cc1cnc(C)c(C)n1
inactive: [1] | [2] | [6] | [4]

CC(=O)OCC[N+](C)(C)C
inactive: [1] | [2] | [3] | [4] | [5]

C[C@]12CC[C@@H]3c4ccc(OC(=O)c5ccccc5)cc4CC[C@H]3[C@@H]1CC[C@@H]2O
inactive: [1] | [2] | [6] | [4]

CS(=O)(=O)c1ccc([C@@H](O)[C@@H](COC(=O)CN)NC(=O)C(Cl)Cl)cc1
inactive: [1] | [2] | [3] | [4]

NS(=O)(=O)c1cc(-c2nn[nH]n2)c(NCc2cccs2)cc1Cl
inactive: [1] | [2] | [6] | [4]

Cc1ccc(/C(=C\CN2CCCC2)c2ccccn2)cc1
inactive: [1] | [2] | [3] | [4] | [5]

CCCCOC(=O)C(=O)Nc1cccc(-c2nn[nH]n2)c1
inactive: [1] | [2] | [3] | [4]

NC(=O)Nc1nc2ccccc2[nH]1
inactive: [1] | [2] | [3] | [4] | [5]

O=C(N=NC(=O)OCc1ccccc1)OCc1ccccc1
inactive: [1] | [2] | [3] | [4] | [5]

CCCc1nc2c(C)cc(-c3nc4ccccc4n3C)cc2n1Cc1ccc(-c2ccccc2C(=O)O)cc1
inactive: [1] | [2] | [6]

CN(CCOc1ccc(NS(C)(=O)=O)cc1)CCc1ccc(NS(C)(=O)=O)cc1
active: [6] 37.7 µM
inactive: [1] | [2]

C=CC[N@@+]12CC[C@@]34c5ccccc5N5/C=C6/[C@H]7C[C@H]8[C@@]9(CC[N@@+]8(CC=C)C/C7=C/CO)c7ccccc7N(/C=C(/[C@@H](C[C@@H]31)/C(=C\CO)C2)[C@H]54)[C@@H]69
inactive: [1] | [2] | [6]

CC(C)(C)C(=O)OCC(=O)[C@H]1CC[C@H]2[C@@H]3CCC4=CC(=O)CC[C@]4(C)[C@H]3CC[C@]12C
inactive: [1] | [2] | [6] | [4] | [5]

— PubChem BioAssay (EPA / NIEHS)
